# Test results as given in the supplement of paper PMC6555819.
# Tests used:
# Assay in all cases: PBM binding z-score (relative to random genomic background probes); higher = stronger binding; sequences stand for … in GC…GCGATTGACAGCGTAGAATGAAGG
# [1] = test system: FXR:RXRa (NR concentration 270 nM, RXRa partner concentration 90 nM)
# Procedure, shortened: (§1)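 On custom Agilent 4×180K arrays, double-stranded probes with 34-nt variable regions carried direct-repeat seeds, single-nucleotide variants, half-site ablations or random human genomic background. Ligand-free nuclear receptor dimers were applied for 1 h, and binding was read with antibodies against each partner (one per run). Binding z-scores come from regression-normalized fluorescence, with the random background probes as reference.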
# [2] = test system: LXRa:RXRa (NR concentration 270 nM, RXRa partner concentration 90 nM)
# Procedure, shortened: as §1
# [3] = test system: LXRa homodimer (NR concentration 270 nM)
# Procedure, shortened: as §1
# [4] = test system: LXRb:RXRa (NR concentration 270 nM, RXRa partner concentration 90 nM)
# Procedure, shortened: as §1
# [5] = test system: LXRb homodimer (NR concentration 270 nM)
# Procedure, shortened: as §1
# [6] = test system: PPARa:RXRa (NR concentration 270 nM, RXRa partner concentration 90 nM)
# Procedure, shortened: as §1
# [7] = test system: PPARg:RXRa (NR concentration 180 nM, RXRa partner concentration 90 nM)
# Procedure, shortened: as §1
# [8] = test system: PPARg:RXRa 270nM:90nM, anti-RXR (NR concentration 270 nM, RXRa partner concentration 90 nM)
# Procedure, shortened: as §1
# [9] = test system: PPARg:RXRa 30nM:10nM, anti-RXR (NR concentration 30 nM, RXRa partner concentration 10 nM)
# Procedure, shortened: as §1
# [10] = test system: PPARg:RXRa 90nM:30nM, anti-RXR (NR concentration 90 nM, RXRa partner concentration 30 nM)
# Procedure, shortened: as §1
# [11] = test system: PPARg:RXRa DBDmut IVT, anti-RXR (DBD mutation: RXRa K156A/R161A, NR concentration 270 nM, RXRa partner concentration 90 nM)
# Procedure, shortened: as §1
# [12] = test system: PPARg:RXRa IVT, anti-PPARg (NR concentration 270 nM, RXRa partner concentration 90 nM)
# Procedure, shortened: as §1
# [13] = test system: PPARg DBDmut:RXRa IVT, anti-PPARg (DBD mutation: PPARg1 K132A/R137A, NR concentration 270 nM, RXRa partner concentration 90 nM)
# Procedure, shortened: as §1
# [14] = test system: PPARg DBDmut IVT, anti-PPARg (DBD mutation: PPARg1 K132A/R137A, NR concentration 270 nM)
# Procedure, shortened: as §1
# [15] = test system: PPARg homodimer (NR concentration 180 nM)
# Procedure, shortened: as §1
# [16] = test system: PXR:RXRa (NR concentration 270 nM, RXRa partner concentration 90 nM)
# Procedure, shortened: as §1
# [17] = test system: PXR homodimer (NR concentration 270 nM)
# Procedure, shortened: as §1
# [18] = test system: RARa:RXR (NR concentration 270 nM, RXRa partner concentration 90 nM)
# Procedure, shortened: as §1
# [19] = test system: RARa homodimer (NR concentration 270 nM)
# Procedure, shortened: as §1
# [20] = test system: RARb:RXRa (NR concentration 270 nM, RXRa partner concentration 90 nM)
# Procedure, shortened: as §1
Sequence,PBM binding z-score [1],PBM binding z-score [2],PBM binding z-score [3],PBM binding z-score [4],PBM binding z-score [5],PBM binding z-score [6],PBM binding z-score [7],PBM binding z-score [8],PBM binding z-score [9],PBM binding z-score [10],PBM binding z-score [11],PBM binding z-score [12],PBM binding z-score [13],PBM binding z-score [14],PBM binding z-score [15],PBM binding z-score [16],PBM binding z-score [17],PBM binding z-score [18],PBM binding z-score [19],PBM binding z-score [20]
GCTAGTTGGTCAGTTAAAGGTCACACACCGGTCG,3.58,4.58,5.75,3.98,0.905,4.23,3.18,5.17,3.67,4.95,1.33,2.95,0.429,0.266,5.59,4.98,1.44,6.18,2.99,4.13
AGAATTAGGTTACCAAAGATCAGGGAAACGCTTG,0.207,4.78,0.162,1.15,-0.0791,2.9,3.46,3.45,1.37,2.53,6.61,6.16,1.54,0.973,1.54,0.000566,0.073,0.336,1,1.25
TCATATGGGTAAAAGGTGAAAGTCGGTGTGGTAA,1.33,1.38,-0.164,1.62,-0.571,4.91,8.23,7.44,7.67,8.21,4.48,4.52,0.558,0.338,1.03,1.61,-0.132,2.3,0.788,1.85
TCTTGTAGATCAAATGTTAAGAAAGCCGAAGCCT,0.704,0.517,-0.184,0.216,0.123,1.15,1.12,3.42,3.84,3.61,2.21,0.573,0.744,0.647,0.284,0.199,0.012,0.519,0.868,-0.134
GCTATTAGTTGAAAGGGCTACCGAATGATTCTCG,-0.348,-0.291,-0.117,-0.32,-0.468,0.0178,0.531,1.52,0.317,1.21,0.511,-0.182,-0.304,0.104,0.707,-0.465,-0.174,-0.0219,0.6,0.408
AGAATTAGGTTATACGTAGATCAGGGAAGAAAGT,0.495,0.704,0.321,0.628,0.596,2.29,2.76,2.95,1.74,2.58,6.81,4.61,1.46,1.36,1.25,0.291,0.914,0.687,0.896,0.776
CCGACTGGGGCAAGGTTACCGTAACGCACAGCCA,0.11,0.127,-0.449,0.456,-1.12,1.87,2.6,3.45,0.963,2.8,3.53,3.71,-0.69,-1,-0.362,0.043,-0.221,0.745,-0.534,1.69
